Screening data: PubChem BioAssay, National Center for Advancing Translational Sciences (NCATS)
Rows were chosen to be rich in hits. Some 2.4% of all compounds tested hit in one or more screens of this group.
FEN1 inh: human FEN1 inhibition. P39748. actives 0.35% (n = 390,000). Potency, µM (series often up to 114 µM), for the others: at the highest dose activity change, negative = inhibition, actives largely listed as inhibitors. AID 588795. Recombinant FEN1 flap cleavage, fluorescence, 15 min; note: potency is the fitted concentration of half-maximal effect; % is set by controls: 0 for no effect and ±100 for the full control effect; nearly all actives have a fitted effect of over 65% in size
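Quantitative HTS format: each compound was titrated, incubated with 10 nM nuclease for 15 min at room temperature, then challenged with flap substrate at 50 nM final. Signal change over 15 min gave concentration–effect curves.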
Pol beta inh: DNA polymerase beta (human) inhibition. P06746. Pol beta primer extension/strand displacement, fluorescence kinetic. Potency, µM (titrated, usually from 114 µM), for the others: at the top dose activity change, negative = inhibition, actives largely listed as inhibitors. actives 1.3% (n = 340,000). AID 485314; note: potency is the fitted concentration of half-maximal effect; % is set by controls: 0 for no effect and ±100 for the full control effect
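Human Pol beta at 10 nM; strand-displacement substrate 50 nM final. Compound exposure 15 min at room temperature before start, reaction 10 min at room temperature.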
Pol kappa inh-1: DNA polymerase kappa (human) inhibition; Q9UBT6; actives 0.53% (n = 400,000); Potency, µM (highest dose often 107 µM), for the others: at the highest dose activity, negative = inhibition, hits mostly inhibitors; purified Pol kappa, fluorescent DNA synthesis assay, 10 min; AID 588579; note: potency is the fitted concentration of half-maximal effect; % is set by controls: 0 for no effect and ±100 for the full control effect
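Kinetic fluorescence readout at 0 and 10 min followed reaction start with substrate at 50 nM final. Beforehand, enzyme (10 nM Pol kappa) stood 15 min with compound at room temperature; buffer-only wells were negative controls.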
POLI inh: blocks human DNA polymerase iota activity. AID 588590. Pol iota fluorescent replication assay, 10 min. Potency, µM (highest dose often 115 µM), inactives show at the highest dose activity, negative = inhibition, most hits filed as inhibitors. actives 1% (n = 390,000). Q9UNA4; note: potency is the fitted concentration of half-maximal effect
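Pol iota at 10 nM preincubated 15 min with compounds at room temperature; reaction started with fluorescent substrate, 50 nM final. Fluorescence read kinetically at 0 and 10 min; buffer-only wells as negative control.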
Pol eta inh-1: DNA polymerase eta (human) inhibition; recombinant Pol eta, fluorescent DNA replication assay; Potency, µM (highest dose often 114 µM), inactives show at the highest dose activity change, negative = inhibition, hits mostly inhibitors; actives 1.2% (n = 390,000); AID 588591; note: potency is the fitted concentration of half-maximal effect; % is set by controls: 0 for no effect and ±100 for the full control effect
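Pol eta (10 nM) was preincubated with compounds for 15 min at room temperature, after which fluorescent replication substrate (50 nM final) was added to start the reaction. Fluorescence was read kinetically at 0 and 10 min.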
WRN inhibitor: blocks human WRN helicase. Q14191. WRN helicase unwinding, fluorescent forked duplex, kinetic. Potency, µM (titrated, usually from 114 µM), inactives show top-dose activity change, negative = inhibition, most hits filed as inhibitors. actives 0.46% (n = 360,000); note: potency is the fitted concentration of half-maximal effect; % is set by controls: 0 for no effect and ±100 for the full control effect; nearly all actives have a fitted effect of over 55% in size
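WRN at 20 nM final preincubated with compound 15 min at room temperature; reaction started with 100 nM fluorophore/quencher forked duplex oligonucleotide and 2 mM ATP final. Unwinding followed kinetically by red fluorescence (ex 525, em 598 nm).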
TbPGK inh: TbPGK inhibition, hit validation | shares compounds with Pol kappa inh-1 | TbPGK coupled GAPDH assay, Kinase-Glo luminescence | Potency, µM (titrated, usually from 57.5 µM), for inactives: top-dose activity change, negative = inhibition, hits mostly inhibitors | actives 79% (n = 500) | AID 686980; note: potency is the fitted concentration of half-maximal effect; % is set by controls: 0 for no effect and ±100 for the full control effect; nearly all actives have a fitted effect of over 65% in size
Pol iota confirm: Confirm cherry-picked inhibitors of human polymerase iota; shares compounds with Pol kappa inh-1; Pol iota primer extension, TAMRA/BHQ fluorescence; Potency, µM, hits mostly inhibitors; actives 77% (n = 1,500); note: potency is the fitted concentration of half-maximal effect
GALK inh confirm: confirmation of human galactokinase (GALK) inhibitors | shares compounds with Pol eta inh-1 | purified GALK, Kinase-Glo ATP depletion luminescence | Potency, µM (titrated, usually from 115 µM), for the others: at the top dose activity, negative = inhibition, usual class: inhibitors | actives 70% (n = 150) | AID 2015
Redox cycling: redox cycling activity in phenol red-HRP assay; Potency, µM (highest dose often 115 µM), for the others: at the highest dose activity change, negative = H2O2 signal, actives largely listed as inhibitors; actives 40% (n = 150); Phenol red-HRP H2O2 redox cycling, absorbance 600 nm; shares compounds with Pol eta inh-1
HEK293 tox: HEK-293 cytotoxicity, GALK inhibitor secondary | Potency, µM (titrated, usually from 46.1 µM), inactives show top-dose activity change, negative = cytotoxicity, hits mostly inhibitors | HEK-293 viability, ATP luminescence (CellTiter-Glo), 24/48 h | shares compounds with Pol eta inh-1 | AID 2547 | actives 10% (n = 170); note: potency is the fitted concentration of half-maximal effect; % is set by controls: 0 for no effect and ±100 for the full control effect
Pol kappa inh-2: Pol kappa (human) inhibition, cherry-pick confirmation; shares compounds with Pol eta inh-1; purified Pol-kappa, fluorescent strand-displacement substrate; Potency, µM, actives largely listed as inhibitors; actives 76% (n = 920); AID 720501; note: potency is the fitted concentration of half-maximal effect
Pol eta inh-2: confirmation of human DNA polymerase eta inhibitors. shares compounds with Pol eta inh-1. Pol eta primer extension, TAMRA/BHQ fluorescence, 10 min. Potency, µM, actives largely listed as inhibitors. actives 64% (n = 2,600). AID 720502; note: potency is the fitted concentration of half-maximal effect
Starred values were filed as active, the others as inactive; ? = inconclusive; . = no result shown; [ ] = remark or other dose. Calls come from the whole dose curve; as a rule, active = well fitted curve in the direction sought with a large enough effect; inconclusive = small, poorly fitted or top-dose-only effect, or another doubt; inactive = no such curve, though single readings can be large; an effect the other way counts as inactive or inconclusive.

SMILES | FEN1 inh | Pol beta inh | Pol kappa inh-1 | POLI inh | Pol eta inh-1 | WRN inhibitor | Pol iota confirm | Pol eta inh-2 | others
Cc1cc(C(=O)O)ccc1-c1ccc(/C=C2\NC(=O)N(Cc3ccc(F)cc3)C2=O)o1 | ? | ? | 28.2µM* | ? | 7.08µM* | ? | 16.8* | 16.9*
c1ccc(CN2CCC(N3CCC(N4CCCCCC4)CC3)CC2)cc1 | -6.6% | 36.4% | -5.8% | 123.9% | -14.5% | -17.7% | . | .
CC(=O)NC(c1ccccc1)c1nc(/C=C/c2ccccc2)cs1 (configuration not stated) | . | . | . | . | . | -5.4% | . | .
COc1ccc(-c2csc(NC(=O)c3ccccc3NS(=O)(=O)c3ccc(F)c(F)c3)n2)cc1 | ? | ? | ? | ? | ? | ? | ? | ? | GALK inh confirm=37.5µM*;Redox cycling=4.9%;HEK293 tox=3.97µM*;Pol kappa inh-2=?
O=C(O)C(c1ccccc1)N1C(=O)/C(=C\c2ccc(-c3ccccc3Cl)o2)SC1=S (configuration not stated) | 50.1µM* | ? | -12.3% | 11.2µM* | 39.8µM* | 50.1µM* | 59.7* | 37.9* | TbPGK inh=8.19µM*;Pol kappa inh-2=10.6*
C=C(C)C(=O)Nc1cccc(C2=NOC3(C2)C[C@@H](C(N)=O)N(C(=O)/C=C/C=C/C)C3)c1 (some centres not stated) | ? | 2.51µM* | 28.2µM* | 22.4µM* | 3.16µM* | ? | ? | 16.9* | TbPGK inh=0.73µM*
O=[N+]([O-])c1cccc(-c2nc3ccc([N+](=O)[O-])cc3[nH]2)c1 | ? | -1.2% | -7.6% | -16.0% | ? | -12.1% | . | .
C=C(C)C(=O)Nc1cccc(C2=NOC3(C2)C[C@@H](C(N)=O)N(C(=O)CC(c2ccccc2)c2ccccc2)C3)c1 (some centres not stated) | -13.0% | 12.6µM* | 35.5µM* | ? | 3.98µM* | ? | 75.2* | 30.1* | TbPGK inh=3.26µM*
Cc1cc(-c2ccc(Br)s2)nc(-n2cccc2)n1 | 2.0% | ? | ? | ? | -13.9% | -8.8% | . | .
Cc1cc(C)cc(NC(=O)c2cc(S(=O)(=O)N3CCCCC3)c[nH]2)c1 | -6.5% | 6.7% | -8.5% | -11.3% | 0.6% | . | . | .
CCCCNC(=O)C(CC)Sc1nnc(-c2ccc(OC)c(OC)c2)c(-c2ccc(OC)c(OC)c2)n1 (configuration not stated) | -16.5% | 86.9% | -6.5%[60.1 µM] | 0.4% | -8.9% | . | . | .
O=Cc1ccc(-c2ccccc2C(=O)O)o1 | -0.2% | ? | -11.6% | 83.2% | 4.1% | -4.7% | . | .
CCc1nn2c(=O)cc(COc3ccc(/C=C4\C(=N)N5N=C(CC(C)C)SC5=NC4=O)cc3)nc2s1 | -16.3% | ? | -34.9% | ? | ? | -15.3%[11.6 µM] | 75.2* | 75.7*
CCOc1cccc(C(c2c(C)n(C)n(-c3ccccc3)c2=O)c2c(C)n(C)n(-c3ccccc3)c2=O)c1OC | 19.8% | -2.8% | -10.6% | -1.1% | -20.1% | -0.5% | . | .
CC(C)(C)CNC(=O)C1(C)CCN1C(=O)Cc1ccc(-c2ccccc2)cc1 (configuration not stated) | . | . | . | . | . | -0.2% | . | .
Cc1ccccc1NS(=O)(=O)c1ccc2[nH]cc(C(=O)NCCc3ccccc3)c(=O)c2c1 | 6.1% | 44.7µM* | -8.5%[60.1 µM] | ? | 31.6µM* | . | ? | 47.8*
O=C(Cc1cccs1)N/N=C/C=C/c1ccco1 | -18.3% | 17.8µM* | 79.4µM* | 28.2µM* | 8.91µM* | ? | ? | ? | Pol kappa inh-2=29.9*
COc1cc(/C=N/Nc2ccccc2)ccc1O | 9.4% | -15.8% | -9.2% | ? | -10.6% | 7.6% | . | .
C/C=C/C=C\C(=O)Nc1cccc(C2=NOC3(C2)C[C@@H](C(N)=O)N(C(=O)/C(C)=C/C)C3)c1 (some centres not stated) | -4.0% | -0.6% | 50.1µM* | 15.8µM* | 17.8µM* | ? | 10.6* | 16.9*
Cc1ccc(NC(=O)c2ccc3nc(Cc4ccccc4)oc3c2)cc1F | -8.2% | -12.7% | -4.6%[60.1 µM] | 1.9% | -1.4% | . | . | .
CCc1ccc(-n2c(=O)c3c4c(sc3n(CC(=O)c3ccc(Cl)cc3)c2=O)CCC4)cc1 | 0.7% | 2.3% | 11.0% | -14.3% | 2.5% | . | . | .
C=CCc1cc(/C=C/c2nc(O)c([N+](=O)[O-])c(=O)[nH]2)cc(OC)c1O | 44.7µM* | 25.1µM* | 79.4µM* | ? | 11.2µM* | 44.7µM* | ? | 30.1*
O=C(O)c1cccc(NN=C2c3ccccc3-c3ccccc32)c1 | -31.2% | ? | -8.7% | 43.0% | ? | -21.0% | . | .
Cc1ccc(C)c(N2CCN(S(=O)(=O)c3cnc(N)nc3)CC2)c1 | -5.6% | ? | -9.0%[60.1 µM] | -20.3% | -6.3% | . | . | .
